Our source for the growth inhibition and inhibition values is PubChem BioAssay.

Activity calls are given as the source filed them.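 The calls were made as follows, unless noted: active = inhibition above 50%; inactive = the rest.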

For orientation: inhibition means the relative decrease from the control value, in per cent.

One experiment in a line: antimalarial activity against Dd2 strain (AID 2302;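 active = growth inhibition above 50% at the single 2 µM test dose, taken to imply half-maximal potency below 2 µM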;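 also: 0% = DMSO untreated growth and 100% = chloroquine plus artemisinin killed control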). The note with it: P. falciparum Dd2 in RBCs, LDH growth readout, 72 h; at 2 µM; stronger effect = higher value.
`Cc1[nH]nc2ccc(-c3cc(OC[C@@H](N)Cc4ccccc4)cnc3-c3cc4ccccc4s3)cc12`: the growth inhibition was 68% (active). The same measure, in the same setting: in the case of `NS(=O)(=O)c1cccc(N=Cc2c(O)[nH]c3ccc(S(=O)(=O)Cc4c(Cl)cccc4Cl)cc23)c1` it was 99% (active); in that of `CCNC(=O)Nc1ccc(N(C)c2ccnc(Nc3ccc(CS(C)(=O)=O)cc3)n2)cc1`, 99% (active); in that of `O=C(O)c1ccc(-c2cnc3ccc(NC4CCC(O)CC4)nn23)cc1` (configuration not stated), 90% (active). On the same count and under the same terms, the same measure for `CN(C)CC(O)COc1ccc(Nc2ncc([N+](=O)[O-])c(Nc3ccccc3O)n2)cc1` (configuration not stated): 20% (inactive).

Regarding `CCN(CC)CCNC(=O)c1ccc(N=Cc2c(O)[nH]c3ccc(S(=O)(=O)Cc4c(Cl)cccc4Cl)cc23)cc1`, the growth inhibition is 56% (active). Same read-out and setting: the same measure for `N#Cc1ccc(C(=O)Nc2cc(-c3cccc(O)c3)cc3[nH]ncc23)cc1`: 79% (active); for `Cc1ccc(Nc2nc3cc(Nc4ccnc(Nc5cccc(CS(C)(=O)=O)c5)n4)ccc3o2)cc1`: 81% (active); for `CCS(=O)(=O)c1ccc(OC)c(Nc2nccc(-c3c(-c4cccc(NC(=O)c5c(F)cccc5F)c4)nn4ncccc34)n2)c1`: 88% (active). On the same count and under the same terms, in the case of `COc1cc(Nc2nccc(-c3c(-c4cccc(NC(=O)c5c(F)cccc5F)c4)nn4ncccc34)n2)cc(OC)c1OC` it was 97% (active); in that of `Cn1cccc1C(=O)Nc1cccc(-c2nn3ccccc3c2-c2ccnc(Nc3ccc4c(c3)OCCO4)n2)c1`, 27% (inactive). On the same count and under the same terms, in the case of `O=C(Nc1ccccc1)Nc1cccc(-c2nn3c(OCCN4CCCC4)cccc3c2-c2ccncc2)c1` it was 98% (active); in that of `CCn1c(-c2nonc2N)nc2c(-c3cc4ccccc4s3)ncc(C(=O)N3CCC(N)C3)c21` (configuration not stated), 66% (active).

Another experiment can be described thus: human hepatoma cell viability loss – ATP luminescence, cytotoxicity control for P. falciparum antimalarial project, primary screen (AID 2303).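 Also: 0% = DMSO wells and 100% = digitonin-killed cells.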 The note with it: HepG2 viability, 24-48 h, at 10 µM, stronger effect = higher value.
In the case of `Cc1[nH]nc2ccc(-c3cc(OC[C@@H](N)Cc4ccccc4)cnc3-c3cc4ccccc4s3)cc12`, the inhibition was 41% (inactive). On the same count and under the same terms, in the case of `Cc1ccc(Nc2c3ccccc3nc3ccc(C)cc23)cc1` it was 26% (inactive).

Regarding `NS(=O)(=O)c1cccc(N=Cc2c(O)[nH]c3ccc(S(=O)(=O)Cc4c(Cl)cccc4Cl)cc23)c1`, the inhibition is 1% (inactive).

Take `CCNC(=O)Nc1ccc(N(C)c2ccnc(Nc3ccc(CS(C)(=O)=O)cc3)n2)cc1`: the inhibition is -5% (inactive). Still for that read-out and setting: in the case of `O=C(O)c1ccc(-c2cnc3ccc(NC4CCC(O)CC4)nn23)cc1` (configuration not stated) it was 9% (inactive). Same read-out and setting: the same measure for `COc1ccc(NC(=O)c2ccc(-c3cccc(OCc4ccccc4)c3)cc2)cc1N1CCN(C)CC1`: 29% (inactive). Same read-out and setting: in the case of `CN(C)CC(O)COc1ccc(Nc2ncc([N+](=O)[O-])c(Nc3ccccc3O)n2)cc1` (configuration not stated) it was 47% (inactive); in that of `CC(Sc1n[nH]c(-c2ccccc2Br)n1)C(=O)Nc1ccc(F)cc1` (configuration not stated), -7% (inactive). `O=C(CN1C(=O)CC1S(=O)(=O)Cc1ccco1)NCCCCCCc1ccc(F)cc1` (configuration not stated): the inhibition was -2% (inactive).

For `CCN(CC)CCNC(=O)c1ccc(N=Cc2c(O)[nH]c3ccc(S(=O)(=O)Cc4c(Cl)cccc4Cl)cc23)cc1`, the inhibition was 25% (inactive).

With `N#Cc1ccc(C(=O)Nc2cc(-c3cccc(O)c3)cc3[nH]ncc23)cc1`, the inhibition was 15% (inactive). Same read-out and setting: in the case of `Cc1ccc(Nc2nc3cc(Nc4ccnc(Nc5cccc(CS(C)(=O)=O)c5)n4)ccc3o2)cc1` it was 55% (active); in that of `C[C@H]1CN(Cc2ccc(-c3cccc(CNC(=O)c4cccc(C(=O)c5ccc(Cl)c(Cl)c5)c4)c3)s2)CCN1`, 3% (inactive).

`COc1cc2c(cc1C(F)(F)F)N(C(=O)Nc1ccc(Br)cn1)CC2`: the inhibition was 16% (inactive). On the same count and under the same terms, the same measure for `Brc1ccsc1-c1nc(NC2CCN(Cc3ccccc3)CC2)no1`: 0% (inactive). Still for that read-out and setting: in the case of `Cc1nc(Nc2ccc(F)cc2)nc(N2CCc3ccccc3[C@@H]2C)c1C` it was 12% (inactive); in that of `c1ccc2c3c([nH]c2c1)C(c1ccc2c(c1)CCO2)N(c1ncnc(N2CCN(CCCN4CCOCC4)CC2)n1)CC3` (configuration not stated), 37% (inactive). For `COc1c(C2CCN(CCCCNC(=O)C=Cc3ccccc3C(F)(F)F)CC2)ccc2c1CCCC2`, the inhibition was 98% (active). `CCS(=O)(=O)c1ccc(OC)c(Nc2nccc(-c3c(-c4cccc(NC(=O)c5c(F)cccc5F)c4)nn4ncccc34)n2)c1`: the inhibition was 27% (inactive). Same read-out and setting: the same measure for `C[C@@H]1CN(c2ccc3[nH]cc(Sc4ccc(-c5cccs5)cc4)c3c2)C[C@H](C)N1`: 29% (inactive); for `O=[N+]([O-])c1ccc(-n2nc(-c3cccnc3)n(Cc3ccco3)c2=S)c(Cl)c1`: 13% (inactive); for `COc1cc(Nc2nccc(-c3c(-c4cccc(NC(=O)c5c(F)cccc5F)c4)nn4ncccc34)n2)cc(OC)c1OC`: 96% (active).

As for `Cn1cccc1C(=O)Nc1cccc(-c2nn3ccccc3c2-c2ccnc(Nc3ccc4c(c3)OCCO4)n2)c1`, the inhibition is 12% (inactive). On the same count and under the same terms, the same measure for `CC(C)CN1C(=O)C(c2ccc(F)c(F)c2)=C(O)C1c1ccccc1` (configuration not stated): 0% (inactive).

Turning to `O=C(Nc1ccccc1)Nc1cccc(-c2nn3c(OCCN4CCCC4)cccc3c2-c2ccncc2)c1`, the inhibition is 30% (inactive).

As to `Cc1ccc(-n2c(C)cc(C(=O)CN3C(=O)NC(Cc4ccccc4)C3=O)c2C)cc1` (configuration not stated), the inhibition is -11% (inactive). Same read-out and setting: in the case of `Cc1csc2nc(C(C)c3ccc(NC(=O)c4cccs4)cc3)oc(=O)c12` (configuration not stated) it was -5% (inactive); in that of `COc1cc(Cc2cnc(N)nc2N)ccc1OCc1csc(-c2ccc(Cl)cc2)n1`, 39% (inactive); in that of `CCn1c(-c2nonc2N)nc2c(-c3cc4ccccc4s3)ncc(C(=O)N3CCC(N)C3)c21` (configuration not stated), 99% (active).
